Reference: the supplement of paper PMC6992640
± gives the standard deviation of the averaged measurements.

How the values were obtained:
Assay in all cases: cell viability (% of vehicle); higher = less cytotoxic
Settings in all cases: 10 µM; 72 h
HCI01 = tested on: HCI01 (cells of a triple-negative basal-like breast cancer xenograft)
HCI03 = tested on: HCI03 (cells of an ER-positive luminal breast cancer xenograft)
HCI09 = tested on: HCI09 (cells of a triple-negative luminal androgen receptor type breast cancer xenograft)
HCI11 = tested on: HCI11 (cells of an ER-positive luminal breast cancer xenograft)
HCI13 = tested on: HCI13 (cells of an ER-positive luminal breast cancer xenograft)
HCI16 = tested on: HCI16 (cells of a triple-negative basal-like breast cancer xenograft)
UCD52 = tested on: UCD52 (cells of a triple-negative basal-like breast cancer xenograft)
WHIM2 = tested on: WHIM2 (cells of a triple-negative basal-like breast cancer xenograft)
WHIM30 = tested on: WHIM30 (cells of a triple-negative basal-like breast cancer xenograft)
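Also: PDX cells carrying CMV promoter-driven luciferase, viability read as total photon flux per second by IVIS imaging following D-luciferin, vehicle control 0.1% DMSO.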

SMILES | cell viability (HCI01) | cell viability (HCI03) | cell viability (HCI09) | cell viability (HCI11) | cell viability (HCI13) | cell viability (HCI16) | cell viability (UCD52) | cell viability (WHIM2) | cell viability (WHIM30)
O=C([O-])C(O)C(O)C(O)C(O)C(O)CO.O=C([O-])C(O)C(O)C(O)C(O)C(O)CO.[Ca+2] (stereo not drawn) [Calcium Gluceptate] | 134 ± 3.3 | 162 | 112 ± 4.9 | 127 | 110 ± 8.2 | 124 | 87.2 ± 13 | 109 ± 3.2 | 141 ± 8.1
Cc1ccc(Nc2nccc(N(C)c3ccc4c(C)n(C)nc4c3)n2)cc1S(N)(=O)=O.Cl [Pazopanib Hydrochloride] | 123 ± 20 | 101 | 77.01 ± 0.6 | 96.8 | 75.6 ± 13 | 134 | 94.9 ± 13 | 127 ± 32 | 76.7 ± 5.5
CC1(C)SC2C(NC(=O)C(NC(=O)N3CCNC3=O)c3ccccc3)C(=O)N2C1C(=O)[O-].[Na+] (stereo not drawn) [Azlocillin sodium salt] | 97.6 ± 24 | 131 | 104 ± 17 | 104 | 76.5 ± 9.1 | 130 | 97.766 ± 0.039 | 106 ± 29 | 125 ± 12
CCCCNc1cc(C(=O)O)cc(S(N)(=O)=O)c1Oc1ccccc1 [Bumetanide] | 109 ± 9.6 | 95.9 | 109 ± 8.9 | 92 | 89.5 ± 4 | 108 | 99 ± 1.3 | 78.6 ± 14 | 133 ± 26
O=C1Nc2ccc(Cl)cc2C(C#CC2CC2)(C(F)(F)F)O1 (stereo not drawn) [Efavirenz] | 114 ± 16 | 85.9 | 68.9 ± 7.4 | 99.8 | 82.9 ± 7.3 | 108 | 69.5 ± 1.9 | 69.6 ± 46 | 82.3 ± 17
Cl.Cl.NCCc1cnc[nH]1 [Histamine 2HCl] | 118 ± 14 | 129 | 105 ± 8.2 | 105 | 124 ± 16 | 111 | 87.8 ± 4.6 | 81.3 ± 5.9 | 122 ± 5.2
OCCOc1ccc(C(=C(CCCl)c2ccccc2)c2ccccc2)cc1 [Ospemifene] | 117 ± 33 | 139 | 99.6 ± 30 | 106 | 91 ± 2.3 | 146 | 86.3 ± 1.5 | 78.5 ± 5.9 | 148 ± 10
O=C(O)c1ccc2c(c1)nc(Nc1cccc(Cl)c1)c1ccncc12 [CX-4945 (Silmitasertib)] | 115 ± 62 | 111 | 28.5 ± 13 | 137 | 192 ± 22 | 106 | 78 ± 8.1 | 99.48 ± 0.45 | 79.9 ± 14
CC(=O)OC1CC2CCC3C(CCC4(C)C3CC([N+]3(C)CCCCC3)C4OC(C)=O)C2(C)CC1N1CCCCC1.[Br-] (stereo not drawn) [Vecuronium Bromide] | 84.7 ± 11 | 146 | 90.5 ± 0.71 | 105 | 110 ± 14 | 93.9 | 87.7 ± 8.1 | 80.9 ± 7.3 | 155 ± 3.4
CCC1OC(=O)C(C)C(OC2CC(C)(OC)C(O)C(C)O2)C(C)C(OC2OC(C)CC(N(C)C)C2O)C(C)(OC)CC(C)C(=O)C(C)C(O)C1(C)O (stereo not drawn) [Clarithromycin] | 112 ± 5.1 | 137 | 94.7 ± 19 | 116 | 125 ± 11 | 96.6 | 95.5 ± 8.8 | 104 ± 10 | 113 ± 22
COc1ccc2c(c1)C(=O)N(CCc1ccc(S(=O)(=O)NC(=O)NC3CCCCC3)cc1)C(=O)C2(C)C [Gliquidone] | 89.2 ± 83 | 109 | 68.4 ± 19 | 91.4 | 94.6 ± 23 | 142 | 93.5 ± 11 | 130 ± 20 | 137 ± 19
CCCCC(C)(O)C/C=C/[C@H]1[C@H](O)CC(=O)[C@@H]1CCCCCCC(=O)OC (mixture of isomers) [Misoprostol] | 95 ± 25 | 120 | 107 ± 12 | 101 | 123 ± 9.4 | 112 | 96.6 ± 8.3 | 93.1 ± 9.9 | 107 ± 4.6
Oc1ccc(OC2CCCCO2)cc1 (stereo not drawn) [Deoxyarbutin] | 103 ± 22 | 138 | 127 ± 11 | 112 | 84.9 ± 5.5 | 145 | 129 ± 4.3 | 132 ± 34 | 117 ± 11
COc1cnc(NS(=O)(=O)c2ccc(N)cc2)nc1 [Sulfameter] | 97.7 ± 24 | 142 | 86.1 ± 1.6 | 83 | 93.22 ± 0.58 | 113 | 80.9 ± 21 | 92.2 ± 18 | 95.13 ± 0.27
O=C(NCC(O)CO)c1ccncc1Nc1ccc(I)cc1F (stereo not drawn) | 72.8 ± 3.9 | 72.9 | 55.3 ± 28 | 83.1 | 64.4 ± 5.6 | 116 | 70.57 ± 0.44 | 41.9 ± 8.5 | 130 ± 14
CC1(C)SC2C(NC(=O)C(N)c3ccccc3)C(=O)N2C1C(=O)[O-].[Na+] (stereo not drawn) [Ampicillin] | 101.47 ± 0.042 | 101 | 104 ± 9.8 | 84.6 | 86.7 ± 9.1 | 78.9 | 83.5 ± 3.9 | 77.9 ± 1.1 | 112 ± 20
Nc1nc(Cl)nc2c1ncn2C1CC(O)C(CO)O1 (stereo not drawn) [Cladribine] | 95.8 ± 7.4 | 118 | 94.6 ± 26 | 104 | 128 ± 34 | 58.3 | 110 ± 15 | 106 ± 34 | 78.8 ± 8.9
O=C(CCc1ccc(O)cc1)c1c(O)cc(O)cc1OC1OC(CO)C(O)C(O)C1O (stereo not drawn) [Phloridzin] | 104 ± 31 | 123 | 98.1 ± 10 | 97.7 | 106 ± 6.1 | 115 | 105 ± 4.7 | 96.2 ± 9.1 | 97.2 ± 7.4
CCNC(=O)CCCC=CCC1C(O)CC(O)C1C=CC(O)CCc1ccccc1 (stereo not drawn) [Bimatoprost] | 80.9 ± 64 | 154 | 91.9 ± 22 | 97.5 | 118 ± 6.7 | 144 | 86.2 ± 4.6 | 98.4 ± 23 | 148 ± 9.5

SMILES | cell viability (HCI01) | cell viability (HCI03) | cell viability (HCI09) | cell viability (HCI11) | cell viability (HCI13) | cell viability (HCI16) | cell viability (UCD52) | cell viability (WHIM2) | cell viability (WHIM30)
CCCCCOc1ccc(-c2cc(-c3ccc(C(=O)NC4CC(O)C(O)NC(=O)C5C(O)C(C)CN5C(=O)C(C(O)CC(N)=O)NC(=O)C(C(O)C(O)c5ccc(O)c(OS(=O)(=O)[O-])c5)NC(=O)C5CC(O)CN5C(=O)C(C(C)O)NC4=O)cc3)no2)cc1.[Na+] (stereo not drawn) [Micafungin sodium] | 104 ± 7.9 | 96.4 | 85.7 ± 5.6 | 92.6 | 113 ± 4 | 93.3 | 75.7 ± 12 | 39.4 ± 2.2 | 99 ± 12
Br.COc1ccc2c3c1O[C@H]1C[C@@H](O)C=C[C@@]31CCN(C)C2 [Galanthamine HBr] | 113 ± 6.7 | 102 | 97.02 ± 0.17 | 93.2 | 80.4 ± 8.2 | 73.8 | 97.8 ± 2.6 | 79.7 ± 12 | 118 ± 24
CO[C@H]1/C=C/O[C@@]2(C)Oc3c(C)c(O)c4c(c3C2=O)C2=NC3(CCN(CC(C)C)CC3)NC2=C(NC(=O)/C(C)=C\C=C\[C@H](C)[C@H](O)[C@@H](C)[C@@H](O)[C@@H](C)[C@H](OC(C)=O)[C@@H]1C)C4=O [Rifabutin] | 56.1 ± 34 | 116 | 57.3 ± 27 | 83.2 | 113 ± 16 | 121 | 81.2 ± 1.8 | 79.1 ± 27 | 143 ± 7.7
CCOC(=O)[C@H](CCc1ccccc1)N[C@@H](C)C(=O)N1[C@H](C(=O)O)C[C@H]2CCCC[C@@H]21 [Trandolapril] | 121 ± 2.9 | 148 | 115 ± 11 | 98.7 | 124 ± 12 | 130 | 112 ± 20 | 109 ± 14 | 174 ± 15
FC(F)(F)c1ccc(CNc2ccc(Cc3c[nH]c4ncc(Cl)cc34)cn2)cn1 [Pexidartinib (PLX3397)] | 100 ± 1.4 | 139 | 73.6 ± 3.9 | 91.3 | 96.9 ± 7.1 | 116 | 97.4 ± 16 | 96.5 ± 8.4 | 86 ± 11
COC(=O)C1=C(C)NC(C)=C(C(=O)OC)C1c1ccccc1[N+](=O)[O-] [Nifedipine] | 82.2 ± 18 | 130 | 66.9 ± 6.3 | 71.2 | 93.3 ± 14 | 111 | 92.25 ± 0.35 | 92.3 ± 17 | 110.7 ± 0.67
O=C(O)CCC(=O)O.O=C(OC1CN2CCC1CC2)N1CCc2ccccc2C1c1ccccc1 (stereo not drawn) [Solifenacin succinate] | 90.4 ± 10 | 107 | 91.8 ± 7 | 86.9 | 118 ± 9.5 | 104 | 57.36 ± 0.49 | 76.8 ± 2.9 | 87.6 ± 3.7
[O-][n+]1cccc(CO)c1 [Mepiroxol] | 117 ± 13 | 119 | 105.2 ± 0.98 | 103 | 99.24 ± 0.22 | 97 | 90.9 ± 8.7 | 95.7 ± 9.9 | 139 ± 26
CCCCN1CCCCC1C(=O)Nc1c(C)cccc1C.Cl (stereo not drawn) [Levobupivacaine HCl] | 109 ± 22 | 101 | 117 ± 29 | 106 | 121 ± 14 | 141 | 107 ± 4.1 | 96.2 ± 3 | 163 ± 5.2
O=C([O-])Cc1ccccc1Nc1c(Cl)cccc1Cl.[K+] [Diclofenac Potassium] | 117 ± 9.3 | 106 | 100 ± 24 | 100 | 65.9 ± 1.7 | 114 | 73.8 ± 2.9 | 109 ± 28 | 117 ± 39
CCCOc1ccc(C(=O)OCCN(CC)CC)cc1N.Cl [Proparacaine HCl] | 99.6 ± 12 | 165 | 91 ± 17 | 91.9 | 111 ± 5.8 | 109 | 102 ± 11 | 97.1 ± 7.6 | 114 ± 13
CC(=O)OC1(C(C)=O)CCC2C3C=C(Cl)C4=CC(=O)C5CC5C4(C)C3CCC21C (stereo not drawn) [Cyproterone Acetate] | 88.6 ± 12 | 112 | 73.1 ± 17 | 87.1 | 145 ± 8 | 110 | 89.2 ± 7.3 | 116 ± 34 | 128 ± 7.7
CN(C)C(=O)COC(=O)Cc1ccc(OC(=O)c2ccc(N=C(N)N)cc2)cc1.CS(=O)(=O)O [Camostat Mesilate] | 105 ± 24 | 133 | 85.2 ± 6.6 | 70.7 | 109 ± 5.7 | 112 | 99.8 ± 6.7 | 108 ± 5.9 | 110 ± 5.2
CO[C@H]1O[C@@H]2O[C@@]3(C)CC[C@H]4[C@H](C)CC[C@@H]([C@H]1C)[C@@]24OO3 [Artemether (SM-224)] | 102 ± 17 | 111 | 79.3 ± 25 | 74.7 | 84.1 ± 3.5 | 123 | 77 ± 4.6 | 117 ± 3.2 | 99.8 ± 3.1
CCOc1ccc(Cc2cc(C3OC(CO)C(O)C(O)C3O)ccc2Cl)cc1 (stereo not drawn) [Dapagliflozin] | 112 ± 8.7 | 113 | 89.6 ± 9.1 | 110 | 107 ± 18 | 128 | 78.8 ± 4.8 | 84 ± 6.9 | 103 ± 24
C[C@H]1COc2c(N3CCN(C)CC3)c(F)cc3c(=O)c(C(=O)O)cn1c23 [Levofloxacin] | 102 ± 26 | 109 | 88 ± 17 | 89.6 | 124 ± 50 | 123 | 88.7 ± 1.4 | 104 ± 12 | 132 ± 2.4
CC1CCc2cc(F)cc3c(=O)c(C(=O)O)cn1c23 (stereo not drawn) [Flumequine] | 92.8 ± 10 | 156 | 93.1 ± 7.6 | 118 | 117 ± 6.8 | 138 | 107 ± 5.8 | 98.4 ± 4.2 | 135 ± 15
CC(=O)N(c1onc(C)c1C)S(=O)(=O)c1ccc(N)cc1 [Sulfisoxazole Acetyl] | 90.9 ± 1.4 | 116 | 90.9 ± 11 | 95.7 | 95.2 ± 3.5 | 104 | 92.77 ± 0.54 | 106 ± 3.9 | 103 ± 1.9
